# Counter-ions that a name gives are not always drawn. ± gives the standard deviation of the averaged measurements.
# System: E. coli TESEC Mtb DapB
# Assay: growth (OD600 after 10 h); higher = more growth (less inhibition)
# Settings: arabinose induction (level): High; compound 0.1 mM; raw OD600 reference: median of DMSO wells […], cell-free background 0.041
# Protocol: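 TESEC E. coli strains in which the native enzyme is deleted and replaced by arabinose-inducible Mtb Asd, DapB, CysH or TrpD, each grown in its selective medium. Strains were screened against the Prestwick library at 0.1 mM and 1% DMSO in 384-well format at low and high arabinose induction. Growth is read as OD600 after 10 h in triplicate.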
row,SMILES,growth
1,CCCNCC(O)COc1ccccc1C(=O)CCc1ccccc1 (stereo not given) [Propafenone hydrochloride],0.173 ± 0.01
2,COc1cc(NS(=O)(=O)c2ccc(N)cc2)ncn1 [Sulfamonomethoxine],0.166 ± 0.026
3,Cc1ccc(C)c(OCCCC(C)(C)C(=O)O)c1 [Gemfibrozil],0.161 ± 0.029
4,O=C(NC(Cc1cc(=O)[nH]c2ccccc12)C(=O)O)c1ccc(Cl)cc1 (stereo not given) [Rebamipide],0.221 ± 0.0038
5,O=C1OCCN1/N=C/c1ccc([N+](=O)[O-])o1 [Furazolidone],0.114 ± 0.0074
6,CN(C)CCC=C1c2ccccc2CCc2ccccc21 [Amitryptiline hydrochloride],0.195 ± 0.019
7,CCN(CC)CCOCCOC(=O)C1(c2ccccc2)CCCC1 [Carbetapentane citrate],0.185 ± 0.021
8,CCc1cc(Cl)c(OC)c(C(=O)NC[C@@H]2CCCN2CC)c1O [S(-)Eticlopride hydrochloride],0.181 ± 0.011
9,CC1c2cccc(O)c2C(O)=C2C(=O)C3(O)C(O)=C(C(N)=O)C(=O)C(N(C)C)C3C(O)C21 (stereo not given) [Doxycycline hydrochloride],0.0563 ± 0.00081
10,Cn1c(NCCN(CCO)CCCc2ccc([N+](=O)[O-])cc2)cc(=O)n(C)c1=O [Nifekalant],0.2 ± 0.033
11,CCOc1ccccc1OCC1CNCCO1 (stereo not given) [Viloxazine hydrochloride],0.172 ± 0.029
12,CC(=O)NCCCS(=O)(=O)O [Acamprosate calcium],0.212 ± 0.031
13,CCC(=O)O[C@]1(C(=O)CCl)[C@@H](C)C[C@H]2[C@@H]3CCC4=CC(=O)C=C[C@]4(C)[C@@]3(F)[C@@H](O)C[C@@]21C [Clobetasol propionate],0.145 ± 0.019
14,C[N+](C)(C)CCOC(N)=O [Carbachol],0.194 ± 0.0084
15,CCC(C)(C)c1ccc(CC(C)CN2C[C@@H](C)O[C@@H](C)C2)cc1 (stereo not given in full) [Amorolfine hydrochloride],0.168 ± 0.02
16,O=C(O[C@@H]1C[C@@H]2C[C@H]3C[C@H](C1)N2CC3=O)c1c[nH]c2ccccc12 [Dolasetron mesilate],0.192 ± 0.019
17,C[N+](C)(C)CCCCCC[N+](C)(C)C [Hexamethonium dibromide dihydrate],0.205 ± 0.014
18,CC[N+](C)(CC)CCOC(=O)C1c2ccccc2Oc2ccccc21 [Methantheline bromide],0.173 ± 0.018
19,CN(C)CCCSC(=N)N [Dimaprit dihydrochloride],0.196 ± 0.006
20,c1ccc(-c2ccc(C(c3ccccc3)n3ccnc3)cc2)cc1 (stereo not given) [Bifonazole],0.0611 ± 0.0018

# Same assay, conditions: arabinose induction (level): Low; compound 0.1 mM; raw OD600 reference: median of DMSO wells 0.227, cell-free background 0.041
row,SMILES,growth
1,CCCNCC(O)COc1ccccc1C(=O)CCc1ccccc1 (stereo not given) [Propafenone hydrochloride],0.185 ± 0.015
2,COc1cc(NS(=O)(=O)c2ccc(N)cc2)ncn1 [Sulfamonomethoxine],0.19 ± 0.014
3,Cc1ccc(C)c(OCCCC(C)(C)C(=O)O)c1 [Gemfibrozil],0.195 ± 0.055
4,O=C(NC(Cc1cc(=O)[nH]c2ccccc12)C(=O)O)c1ccc(Cl)cc1 (stereo not given) [Rebamipide],0.244 ± 0.011
5,O=C1OCCN1/N=C/c1ccc([N+](=O)[O-])o1 [Furazolidone],0.112 ± 0.012
6,CN(C)CCC=C1c2ccccc2CCc2ccccc21 [Amitryptiline hydrochloride],0.232 ± 0.047
7,CCN(CC)CCOCCOC(=O)C1(c2ccccc2)CCCC1 [Carbetapentane citrate],0.199 ± 0.011
8,CCc1cc(Cl)c(OC)c(C(=O)NC[C@@H]2CCCN2CC)c1O [S(-)Eticlopride hydrochloride],0.259 ± 0.0028
9,CC1c2cccc(O)c2C(O)=C2C(=O)C3(O)C(O)=C(C(N)=O)C(=O)C(N(C)C)C3C(O)C21 (stereo not given) [Doxycycline hydrochloride],0.0531 ± 0.0036
10,Cn1c(NCCN(CCO)CCCc2ccc([N+](=O)[O-])cc2)cc(=O)n(C)c1=O [Nifekalant],0.258 ± 0.013
11,CCOc1ccccc1OCC1CNCCO1 (stereo not given) [Viloxazine hydrochloride],0.211 ± 0.019
12,CC(=O)NCCCS(=O)(=O)O [Acamprosate calcium],0.229 ± 0.028
13,CCC(=O)O[C@]1(C(=O)CCl)[C@@H](C)C[C@H]2[C@@H]3CCC4=CC(=O)C=C[C@]4(C)[C@@]3(F)[C@@H](O)C[C@@]21C [Clobetasol propionate],0.169 ± 0.021
14,C[N+](C)(C)CCOC(N)=O [Carbachol],0.26 ± 0.028
15,CCC(C)(C)c1ccc(CC(C)CN2C[C@@H](C)O[C@@H](C)C2)cc1 (stereo not given in full) [Amorolfine hydrochloride],0.197 ± 0.017
16,O=C(O[C@@H]1C[C@@H]2C[C@H]3C[C@H](C1)N2CC3=O)c1c[nH]c2ccccc12 [Dolasetron mesilate],0.217 ± 0.016
17,C[N+](C)(C)CCCCCC[N+](C)(C)C [Hexamethonium dibromide dihydrate],0.233 ± 0.042
18,CC[N+](C)(CC)CCOC(=O)C1c2ccccc2Oc2ccccc21 [Methantheline bromide],0.222 ± 0.018
19,CN(C)CCCSC(=N)N [Dimaprit dihydrochloride],0.199 ± 0.016
20,c1ccc(-c2ccc(C(c3ccccc3)n3ccnc3)cc2)cc1 (stereo not given) [Bifonazole],0.0597 ± 0.0022
